We go through 40 compounds from PubChem BioAssay.

Molecules are shown by their SMILES. Calls of active or inactive are those of the source. The rule behind the calls is not given here.

The target in this assay is Pantothenate synthetase (Mycobacterium tuberculosis (strain ATCC 25618 / H37Rv)) (UniProt P9WIL5). Nature of the assay: Recombinant Mtb pantothenate synthetase (PanC) inhibitors, coupled enzyme, confirmatory (AID 375).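 Note: 0% = full reaction with vehicle and 100% = no enzyme background.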 Conditions: coupled enzyme assay; at 10 µM, hits give high values.
Sequence of Pantothenate synthetase (Mycobacterium tuberculosis (strain ATCC 25618 / H37Rv)) (P9WIL5 whole entry, looked up): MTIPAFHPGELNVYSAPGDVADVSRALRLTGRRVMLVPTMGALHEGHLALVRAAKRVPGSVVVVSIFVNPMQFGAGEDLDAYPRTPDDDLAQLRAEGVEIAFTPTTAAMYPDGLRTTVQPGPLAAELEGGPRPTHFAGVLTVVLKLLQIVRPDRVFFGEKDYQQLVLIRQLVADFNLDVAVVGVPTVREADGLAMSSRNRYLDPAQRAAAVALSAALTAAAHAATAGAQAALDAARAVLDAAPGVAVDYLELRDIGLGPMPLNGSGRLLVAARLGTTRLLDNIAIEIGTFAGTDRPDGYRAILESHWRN
As a reminder, the inhibition is the drop in the measured response relative to a control, in per cent. For the compound `N#Cc1nc(COc2ccccc2)oc1NCCCn1ccnc1`, the inhibition was 0% (inactive).

For the compound `CCOC(=O)CCCn1nc(C)n2c(cc3sccc32)c1=O`, the inhibition was 5% (inactive).

As to `COc1ccc(CNc2oc(-c3ccccc3)nc2C#N)cc1`, the inhibition was 5% (inactive).

Take `CNC(=O)CN(c1cc(C)ccc1OC)S(=O)(=O)c1ccc(C)cc1`: the inhibition is 3% (inactive).

`CC(NCCc1ccc(O)cc1)C(O)c1ccc(O)cc1` (stereo not given): the inhibition is 0% (inactive).

In the case of `COc1ccccc1CNC(=O)C1CCC(CNc2c(N3CCOCC3)c(=O)c2=O)CC1` (stereo not given), the inhibition is 0% (inactive).

With `CCCCCCNS(=O)(=O)c1ccc(Cl)s1`, the inhibition was 2% (inactive).

Regarding `COc1cc(OC)nc(NC(=O)CSc2nc3ccccc3o2)n1`, the inhibition was 11% (inactive).

On to `O=C1C(Cl)=C(NCC2CCCO2)C(=O)N1CCc1ccccc1` (stereo not given), for which the inhibition is 0% (inactive).

Consider `O=c1c2ccccc2[nH]c(=S)n1CCN1CCC(=C(c2ccc(F)cc2)c2ccc(F)cc2)CC1`, for which the inhibition was 4% (inactive).

`CSCCC(N=CC1=C(O)CC(C)(C)CC1=O)C(=O)O` (stereo not given): the inhibition was 2% (inactive).

As for `COc1ccc(N2CCN(C(=O)CSc3nnc(Cn4nnc5ccccc54)n3C)CC2)cc1`, the inhibition was 0% (inactive).

For the compound `COc1cc2c(c(OC)c1)C(c1ccncc1)CC(=O)N2` (stereo not given), the inhibition is 0% (inactive).

`CC(C)OC(=O)CSc1nnc(Cc2ccccc2)n1Cc1ccco1`: the inhibition is 8% (inactive).

Regarding `Cc1ccc(C(=O)OCC(=O)c2ccc(Cl)s2)s1`, the inhibition is 4% (inactive).

On to `O=C(Nc1ccncc1)C1c2ccccc2Oc2ccccc21`, for which the inhibition was 0% (inactive).

With `O=C(CN1C(=O)CC(c2ccco2)Sc2ccccc21)Nc1ccccc1F` (stereo not given), the inhibition was 0% (inactive).

For `Cc1cc(=O)oc2cc(OCC(=O)OCc3nnc(-c4ccccc4)o3)ccc12`, the inhibition was 1% (inactive).

As to `O=C(CN1C(=O)COc2ccccc21)NCCCN1CCc2ccccc2C1`, the inhibition was 0% (inactive).

Regarding `CCOCCCNC(=O)Cn1ncc2c(=O)oc3ccccc3c21`, the inhibition is 0% (inactive).

Consider `CCCN1C(=O)SC(CC(=O)Nc2ccc(Br)cc2)C1=O` (stereo not given), for which the inhibition was 2% (inactive).

For `CCCCN(CC)S(=O)(=O)c1ccc2c(c1)CCCN2C(C)=O`, the inhibition is 6% (inactive).

On to `COc1cccc(N2C(=O)C(O)=C(C(C)=O)C2c2ccc(OC)c(OC)c2)c1` (stereo not given), for which the inhibition was 0% (inactive).

As for `COc1ccc(CCNC(=O)C2CC(=O)N(c3ccccc3)C2)cc1OC` (stereo not given), the inhibition is 0% (inactive).

Take `CCN1CCN(C(c2ccc(F)cc2)c2nnnn2Cc2cccs2)CC1` (stereo not given): the inhibition was 0% (inactive).

Turning to `Cc1cc(NCCN2CCOCC2)n2nc(C)c(-c3ccccc3)c2n1`, the inhibition was 0% (inactive).

Consider `CCSc1nnc(NC(=O)C(CC)(C(F)(F)F)C(F)(F)F)s1`, for which the inhibition is 0% (inactive).

`Clc1ccc2nc(N3CCCCC3)[nH]c2c1`: the inhibition is 3% (inactive).

As to `CC1(C)CC(=O)C(C=Nc2ccncc2)=C(O)C1`, the inhibition was 0% (inactive).

For `Cc1nc(CNS(=O)(=O)c2cc(C)c(C)cc2C)cs1`, the inhibition was 1% (inactive).

As for `O=C(CCNS(=O)(=O)c1cccs1)Nc1ccccc1F`, the inhibition was 3% (inactive).

`Cc1cc(C(F)(F)F)nc(SCC(=O)NC2=NC(=O)C(C)S2)n1` (stereo not given): the inhibition is 2% (inactive).

Take `Cc1csc(NC(=O)Nc2cccc(Cl)c2)n1`: the inhibition is 0% (inactive).

On to `Cc1ccc(N(C(C)C(=O)Nc2ccc(S(=O)(=O)N3CCOCC3)cc2)S(C)(=O)=O)cc1` (stereo not given), for which the inhibition is 0% (inactive).

In the case of `CC(C)(C)NC(=O)Cn1nnc(-c2cccs2)n1`, the inhibition is 5% (inactive).

Consider `CCCn1c2c(c(O)c(C(=O)Nc3ccc(C)cn3)c1=O)CCCC2`, for which the inhibition is 4% (inactive).

`Cc1ccc(C)c(N(CC(=O)NC2CCCC2)C(=O)CCCC(=O)Nc2ccccn2)c1`: the inhibition was 2% (inactive).

For the compound `CCn1c(CCC(=O)Nc2nc3c(s2)CCCC3)nc2cc(S(=O)(=O)N(C)C)ccc21`, the inhibition is 3% (inactive).

For `C=CCc1cc(OC)ccc1OCC(O)CN1CCN(c2ccc(OC)cc2)CC1` (stereo not given), the inhibition was 1% (inactive).

As to `CC(=O)c1ccc(NC(=O)C2CCN(S(=O)(=O)c3cccc4cccnc34)CC2)cc1`, the inhibition was 4% (inactive).
